Measurements as given in PubChem BioAssay AID485272 (The Scripps Research Institute Molecular Screening Center, 2010).
The campaign covered roughly 330,000 compounds. About 1,300 (0.39%) were called active. The entries come from a sample that favours actives as a whole. A number with no mark means an inactive call.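 Rule for the calls: active = percent inhibition above a cutoff equal to the mean of all tested compounds plus 3 SD (cut at about 15% in these data); inactive = the rest.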

The molecules below were run against Protein-arginine deiminase type-4 (Homo sapiens) (UniProt Q9UM07) (assay: protein arginine deiminase 4 enzyme blockade – biochemical, fluorescence polarization, 1536-well format, primary screen (AID 485272;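 note: 0% = PAD4 with RCA probe and DMSO and 100% = probe without PAD4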)). Settings: recombinant PAD4, RCA probe fluorescence polarization; at 6.36 µM; hits give high values.
Chain of Protein-arginine deiminase type-4 (Homo sapiens) (Q9UM07 whole entry, looked up): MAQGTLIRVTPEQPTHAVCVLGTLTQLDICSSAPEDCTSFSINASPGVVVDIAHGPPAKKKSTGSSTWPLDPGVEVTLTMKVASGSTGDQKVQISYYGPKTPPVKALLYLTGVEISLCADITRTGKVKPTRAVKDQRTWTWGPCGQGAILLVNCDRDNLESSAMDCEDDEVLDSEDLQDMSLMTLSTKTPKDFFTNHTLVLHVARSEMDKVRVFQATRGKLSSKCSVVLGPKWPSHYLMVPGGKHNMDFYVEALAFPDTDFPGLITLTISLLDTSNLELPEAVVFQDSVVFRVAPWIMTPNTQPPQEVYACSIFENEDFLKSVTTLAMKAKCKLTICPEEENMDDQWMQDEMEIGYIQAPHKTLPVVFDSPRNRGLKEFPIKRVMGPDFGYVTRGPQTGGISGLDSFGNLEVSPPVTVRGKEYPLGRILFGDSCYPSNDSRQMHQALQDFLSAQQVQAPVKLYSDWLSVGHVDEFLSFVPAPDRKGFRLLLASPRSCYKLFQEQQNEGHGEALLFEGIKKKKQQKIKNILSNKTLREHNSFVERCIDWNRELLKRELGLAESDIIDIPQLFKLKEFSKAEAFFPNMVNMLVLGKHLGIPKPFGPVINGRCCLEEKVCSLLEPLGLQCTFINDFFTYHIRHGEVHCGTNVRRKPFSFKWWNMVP
O=C(NCC1CCCO1)c1ccc2ccccc2n1 (configuration not stated) was tested, and the inhibition was 0.05%. COc1ccc(NC(=O)c2ccccc2[N+](=O)[O-])cc1OC showed an inhibition of 0.28%. Nc1scc[n+]1Cc1cccc2cccnc12 was tested, and the inhibition was -3.55%. Molecule CC(=O)c1c(C)[nH]c(C(=O)COC(=O)CCOc2ccc(C)cc2)c1C has an inhibition of -5.3%. Cc1ccc(S(=O)(=O)NC(=O)COc2ccccc2C)cc1 was tested, and the inhibition was -0.01%. CCc1ccc(NC(=O)NC(C)c2ccc3c(c2)OCO3)cc1 (configuration not stated) gave an inhibition of -1.12%. With COc1cc2ccccc2cc1C(=O)Nc1ccc(N2CCOCC2)cc1 the inhibition was 7.08%. Cc1nc2ccccc2nc(C)c1=NOCc1ccc(Cl)cc1Cl was tested, and the inhibition was -3.19%. For CCOc1[nH]n(-c2ccc(Cl)cc2)c(=O)c1C=Nc1ccc(O)cc1, the inhibition was 26.1% (active). In the case of Cc1c(-c2nn(C)c(=O)c3ccccc23)oc2ccc(F)cc2c1=O, the inhibition is reported as 35.8% (active). CCOc1cc2c(cc1OCC)C(C(=O)O)C(c1ccc(OC)c(O)c1)N(C)C2=O (configuration not stated) was tested, and the inhibition was -1.73%. In the case of CCOC(=O)N1CCC(c2cc(=O)n(-c3ccccc3)[nH]2)CC1, the inhibition is reported as 55.1% (active). Work on COc1cnn(-c2ccc([N+](=O)[O-])cc2)c(=O)c1Cl yielded an inhibition of 3.88%. For O=C(Nc1ccccc1Cl)/C(Cl)=C(\Cl)S(=O)c1ccccc1 (configuration not stated), the inhibition was 16.5% (active). Molecule O=C(Cc1ccc2c(c1)CCCC2)Nc1ccccc1Cl has an inhibition of 1.33%. Work on Cc1ccc2c(c1)N(C(=O)CCC(=O)NCc1cccnc1)CCO2 yielded an inhibition of -2.36%. With COc1cc(C(=O)NCc2ccc3c(c2)cc(C)n3C)cc(OC)c1OC the inhibition was 26.2% (active). With CCOc1ccc(NS(=O)(=O)c2ccc(Cl)c(C(=O)N(C)Cc3cccnc3)c2)cc1 the inhibition was 6.71%. CC(C)n1cnc2c(NCc3ccccc3)cc(N[C@@H](CO)Cc3ccccc3)cc21 was tested, and the inhibition was 32.9% (active). For CCCCNC(=O)C1(c2ccc(OC)cc2)CCOCC1, the inhibition was 26.1% (active). Molecule CC(=O)Nc1ccccc1Sc1ccc2c3c(cccc13)C(=O)N(c1ccc(C)cc1)C2=O has an inhibition of 1.13%. COc1ccccc1OCCC(=O)OCC(=O)NC(=O)NC(C)(C)C was tested, and the inhibition was 6.96%. CC(NC(=O)c1ccc(Cl)cc1)C(=O)N1CCCCC1 (configuration not stated) showed an inhibition of -2.13%. Molecule OC1CSc2nc3ccccc3n2C1 (configuration not stated) has an inhibition of -1.87%. Work on CC(C)=C1C2CCC1C1C(=O)N(NC(=O)c3ccco3)C(=O)C21 (configuration not stated) yielded an inhibition of -4.39%. For Cc1cc(O)ccc1-c1cnc2ccccc2n1, the inhibition was 28.5% (active). With CC(C)(C)NC(=O)NC(=O)COC(=O)CCC1CCCCC1 the inhibition was 41.1% (active). CCC(C)NC(=O)Cn1nc(C(F)(F)F)c2c1CCC2 (configuration not stated) showed an inhibition of 0.61%. N/C(=N\OC(=O)CC1CCCCC1)c1ccccc1 was tested, and the inhibition was -1.21%. Molecule CC(C)Cc1nc(Nc2ccc(S(=O)(=O)N3CCCC3)cc2)c2nnn(Cc3ccccc3)c2n1 has an inhibition of -3.06%. CS(=O)(=O)N(CC(=O)N1CCN(c2ccc(F)cc2)CC1)C1CCCCC1 showed an inhibition of -2.55%. For COc1ncnc2c1N=C1CC(C)(C)CC(N)=C1S2, the inhibition was 16.7% (active). For COc1ccc(N2CC(C(=O)NCCN3C(=O)S/C(=C\c4cccnc4)C3=O)CC2=O)c(OC)c1 (configuration not stated), the inhibition was 101% (active). CCOC(=O)C1CCN(C(=O)CC2C(=O)N(Cc3ccccc3)C(C)c3nc4ccccc4n32)CC1 (configuration not stated) was tested, and the inhibition was -2.42%. Work on COc1ccc(N2CCN(C3CC(=O)N(c4ccc5c(c4)OCCO5)C3=O)CC2)cc1 (configuration not stated) yielded an inhibition of -4.31%. Cc1ccc(C(=O)CSc2nc3ccccc3c(=O)n2N)o1 was tested, and the inhibition was 28.9% (active). For CC(=O)Nc1ccc(N2C(=O)CCC2=O)cc1C, the inhibition was 1.44%. With O=C(NCc1ccccn1)c1ccc2nc(-c3ccco3)c(-c3ccco3)nc2c1 the inhibition was 7.09%. O=C(NCCc1ccccc1Cl)C1CCC(=O)N(CCCc2ccccc2)C1 (configuration not stated) showed an inhibition of 1.05%. With CCOC(=O)Cn1nnnc1C the inhibition was -0.83%. In the case of COc1ccc([C@H]2CC(=O)C=C(c3ccc(CO)cc3)C2)cc1, the inhibition is reported as 1.09%. For CN(C)N1C(N)=C(C#N)C(c2ccc(Br)cc2)C2=C1CCCC2=O (configuration not stated), the inhibition was -7.04%. Work on O=S(=O)(Cc1cc(Cl)nc(-c2cccnc2)n1)c1ccccc1 yielded an inhibition of -1.95%. With O=C(CSc1nc2ccccc2c(=O)n1-c1ccc(F)cc1)NC1CC1 the inhibition was 1.54%. For CN1C(=O)c2cccc3c(N)ccc(c23)C1=O, the inhibition was 24% (active). Molecule O=C(COc1cccnc1[N+](=O)[O-])Nc1ccc(Cl)cc1F has an inhibition of -3.69%. With CC(=O)Oc1ccccc1C(=O)Nc1ncc([N+](=O)[O-])s1 the inhibition was 21.3% (active). COc1ccc(-c2cn3ccc(C)cc3n2)cc1 showed an inhibition of -3.72%. Molecule COc1ccc(S(=O)(=O)N2CCOCC2)cc1NC(=O)COc1ccccc1 has an inhibition of 6.68%. Cc1ccc(Nc2ccccc2N)cc1 showed an inhibition of -6.09%. In the case of COc1ccc(C(=O)Nc2nc(-c3ccc(S(=O)(=O)N4CCOCC4)cc3)cs2)cc1, the inhibition is reported as 17.5% (active). In the case of COCCNC(=O)Nc1ccc2nc(-c3ccco3)c(-c3ccco3)nc2c1, the inhibition is reported as 22% (active). In the case of COc1ccc(CCn2ccc(O)c(Cc3ccc(Cl)cc3Cl)c2=O)cc1OC, the inhibition is reported as 2.71%. In the case of Oc1ccc2ccccc2c1N=Nc1nccs1, the inhibition is reported as 2.91%. Molecule O=c1c(F)cn(C2CCCO2)c(=O)n1Cc1ccccc1Cl (configuration not stated) has an inhibition of -4.61%. With CC(C)C(=O)NC(=S)Nc1ccccc1F the inhibition was 5.01%. For Cc1cc(C(=O)CSc2nc(N)cc(=O)[nH]2)c(C)n1CCc1ccc(Cl)cc1, the inhibition was 23.8% (active). Molecule COc1ccc(C)cc1Nc1nc(C)nc2c1oc1ccccc12 has an inhibition of 1.33%. For O=C(CN1CCCCCC1)Nc1ccc(Cl)cc1F, the inhibition was -5.26%. CCCCNC(=S)NNC(=O)c1cc(C)on1 gave an inhibition of -2.6%. In the case of CCOC(=O)CN(C(=O)COc1nc(C)cc(C)c1C#N)c1ccc(Cl)cc1, the inhibition is reported as 5.17%. With Cc1ccn2cc(-c3nonc3C)cc2c1 the inhibition was 15.3% (active). O=C(O)COCC(=O)NCc1csc2ccc(Cl)cc12 gave an inhibition of -2.02%. In the case of Cc1[nH]nc(-c2ccc(OCc3cnn(-c4ccccc4)c3)cc2O)c1Oc1ccc(Cl)cc1, the inhibition is reported as -2.55%. With C#CCOCCOCCOCCNc1nc(N2CCN(C(=O)C([C@@H](C)O)n3cc([C@@H](N)CCCCN)nn3)CC2)nc(N2CCN(C(=O)[C@H](CCCCN)n3cc(CN)nn3)CC2)n1 (some centres not stated) the inhibition was 4.78%. Work on COC(=O)c1ccc(C)c(NC(=O)Cn2c(C)csc2=O)c1 yielded an inhibition of 2.97%. Molecule Cc1nc2ccccc2nc1N/N=C/c1ccc(O)cc1O has an inhibition of -3.07%. CCOC(=O)N1CCN(C(=O)c2ccccc2N(Cc2ccccc2)S(=O)(=O)c2ccc(OC)cc2)CC1 was tested, and the inhibition was -4.41%. COc1ccc(C(=O)NCc2ccccc2C)cc1S(=O)(=O)NC1CCCC1 was tested, and the inhibition was 1.48%. In the case of Cc1cc(C(=O)CSc2nc(N)cc(=O)[nH]2)c(C)n1-c1cccc(F)c1, the inhibition is reported as 3.24%. For CN(C)c1ccc(NC(=O)c2ccncc2)c2ccccc12, the inhibition was -9.99%. Molecule O=C1CN(C(=O)CN2C(=O)NC3(CCCCC3)C2=O)c2ccccc2N1 has an inhibition of 1.47%. Work on CC(C)CC(=O)N1CCC(O)(CS(=O)(=O)Cc2ccccc2)CC1 yielded an inhibition of -3.05%. Molecule Cc1ccc(C(NC(=O)N2CCCC2)C(Cl)(Cl)Cl)cc1F (configuration not stated) has an inhibition of 0.88%. CC(C)(C)NC(=O)/C(=C/c1cccnc1)NC(=O)c1ccco1 gave an inhibition of 0.75%. For O=C(NCC1CCCO1)c1cc2c([nH]c3ccccc32)c(-c2ccc(F)cc2)n1 (configuration not stated), the inhibition was 66.5% (active). Cc1[nH]n(-c2ccc([N+](=O)[O-])cc2)c(=O)c1C=NCCN1CCN(C(=O)c2ccccc2F)CC1 was tested, and the inhibition was -1.51%. Molecule COc1ccccc1C(=O)N/C(=C/c1ccc2c(c1)OCO2)C(=O)Nc1cccc(C(=O)O)c1 has an inhibition of 4.24%. CC1(OC(=O)CCc2ccccc2)C(=O)C=C2C=C(c3ccc(C#N)cc3)N(CCc3ccccn3)C=C2C1=O (configuration not stated) was tested, and the inhibition was -12.6%. Molecule COc1ccc(C2(O)C(=O)Nc3ccccc32)cc1 (configuration not stated) has an inhibition of 0.37%. For NNC(=O)c1oc2nc(-c3ccccc3)cc(-c3ccco3)c2c1N, the inhibition was -6.02%. Molecule CC(NCCO)C(=O)C12CC3CC(CC(C3)C1)C2 (configuration not stated) has an inhibition of -1.18%. With C=C1CCC(N(O)c2cc(C)on2)C(=C)CCC2C1CC2(C)C (configuration not stated) the inhibition was -6.2%. c1ccc2c(c1)OCCOCCOCCO2 was tested, and the inhibition was 0.83%. Oc1c(C=Nc2cccc3nsnc23)ccc2ccccc12 was tested, and the inhibition was 39.1% (active). For CCCN1CC=C2C(C#N)=C(N)C(C#N)(C#N)C(c3cc(OC)ccc3OC)C2C1 (configuration not stated), the inhibition was -2.45%. CCOc1ccc(C(c2c(C)[nH][nH]c2=O)c2c(C)[nH][nH]c2=O)cc1OCC gave an inhibition of -2.1%. In the case of COC(=O)c1cc2c(N)c(C(=O)c3ccc(Cl)cc3)sc2nc1C(OC)OC, the inhibition is reported as 0.06%. Work on CCC(CO)Oc1cc(NC(=O)c2cccc(F)c2)c2ncn(C(C)C)c2c1 (configuration not stated) yielded an inhibition of 3.9%. CCOC(=O)c1csc(NC(=O)c2ccc(S(=O)(=O)N3CCCC3)cc2)n1 showed an inhibition of -3.23%. For CCOC(=O)c1cc(NC(=O)SCC(=O)O)c(C)nc1C, the inhibition was 2.33%. In the case of CC(C)CNC(=S)NC(=O)c1ccc(Cl)cc1, the inhibition is reported as 3.77%.
